From the supplement of paper PMC6518042
Values without a mark were called inactive.

test system: Pectobacterium parmentieri SCC3193; experiment: DuctApe activity index (growth/respiration on compound as sole nutrient source, blank-subtracted) (activity index (0-3)); higher = stronger utilization of the compound, active = 3 or more; conditions: nutrient role (plate category): nitrogen
Procedure: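 Biolog Phenotype Microarray plates PM1, PM2A (carbon), PM3 (nitrogen) and PM4 (phosphorus/sulfur) inoculated with P. parmentieri SCC3193 in M9-C minimal salts medium with Biolog dye A, and read in the OmniLog for 46 h. Each well was tested in triplicate and the experiment was run twice. DuctApe computed a blank-subtracted activity index (AV, 0-3) from the mean curves; growth is positive at AV >= 3 and negative at AV <= 2.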

Structure (SMILES)	DuctApe activity index
Nc1nc2[nH]cnc2c(=O)[nH]1 [Guanine]	0
N [Ammonia]	0
O=C1NC(=O)C(=O)N1 [Parabanic acid]	0
CSCC[C@H](N)C(=O)N[C@@H](C)C(=O)O	0
C[C@H](N)C(=O)N[C@@H](Cc1cnc[nH]1)C(=O)O	0
NCCc1c[nH]cn1 [Histamine]	0
NC=O [Formamide]	0
NC(=O)NCCC[C@H](N)C(=O)O [L-Citrulline]	0
Nc1ccn([C@@H]2O[C@H](CO)[C@@H](O)[C@H]2O)c(=O)n1 [Cytidine]	3 (active)
Nc1cc[nH]c(=O)n1 [Cytosine]	0

same assay, conditions: nutrient role (plate category): phosphate & sulphur

Structure (SMILES)	DuctApe activity index
O=P(O)(O)O[C@H]1O[C@H](CO)[C@@H](O)[C@H](O)[C@@H]1O [D-Mannose-1-Phosphate]	2
NC(Cc1ccc(OP(=O)(O)O)cc1)C(=O)O (stereo in doubt) [O-Phospho-D-Tyrosine]	2
O=c1ccn([C@@H]2O[C@H](CO)[C@@H](O)[C@H]2OP(=O)(O)O)c(=O)[nH]1 [Uridine 2`-Monophosphate]	2
O=P(O)(O)OC[C@H]1OC(O)[C@@H](O)[C@@H](O)[C@@H]1O (stereo partly drawn) [D-Mannose-6-Phosphate]	1
N[C@@H](Cc1ccc(OP(=O)(O)O)cc1)C(=O)O [O-Phospho-L-Tyrosine]	2
O=S(=O)(O)SSS(=O)(=O)O [Tetrathionate]	1
N[C@@H](CS)C(=O)NCC(=O)O	1
O=c1ccn([C@@H]2O[C@H](CO)[C@@H](OP(=O)(O)O)[C@H]2O)c(=O)[nH]1 [Uridine 3`-Monophosphate]	2
